Hits are enriched below; roughly 8.1% of the tested compounds scored in any of these assays.
PINK1 modulator = PINK1 expression modulation; PINK1 immunofluorescence, high-content cytometry, 24 h; Potency, µM (top dose mostly 76.6 µM), for inactives: top-dose activation (PINK1 increase), hits mostly activators; actives 0.2% (n = 410,000); active = well fitted activation curve with a large enough effect; inconclusive = small, poorly fitted or top-dose-only effect; cell line not stated here; note: % of control where 0% means no effect; nearly all actives have a fitted effect of over 65% in size
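Decision-based qHTS: stable cells, 24 h exposure to five compound concentrations, CCCP as control. Fixed cells stained for PINK1 plus nuclear, mitochondrial and cell markers, cytometer read.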
RORg inh = inhibitors of mouse ROR gamma transcriptional activity; P51450; Drosophila S2 Gal4-RORgamma UAS-luciferase reporter, 20 h; Potency, µM (doses to about 53.6 µM), without a hit: top-dose activity change, negative = inhibition, actives largely listed as inhibitors; actives 5.4% (n = 310,000); AID 2551; note: % is set by controls: 0 for no effect and ±100 for the full control effect; nearly all actives have a fitted effect of over 60% in size
Target sequence (P51450 whole entry, looked up, the tested form may be a part): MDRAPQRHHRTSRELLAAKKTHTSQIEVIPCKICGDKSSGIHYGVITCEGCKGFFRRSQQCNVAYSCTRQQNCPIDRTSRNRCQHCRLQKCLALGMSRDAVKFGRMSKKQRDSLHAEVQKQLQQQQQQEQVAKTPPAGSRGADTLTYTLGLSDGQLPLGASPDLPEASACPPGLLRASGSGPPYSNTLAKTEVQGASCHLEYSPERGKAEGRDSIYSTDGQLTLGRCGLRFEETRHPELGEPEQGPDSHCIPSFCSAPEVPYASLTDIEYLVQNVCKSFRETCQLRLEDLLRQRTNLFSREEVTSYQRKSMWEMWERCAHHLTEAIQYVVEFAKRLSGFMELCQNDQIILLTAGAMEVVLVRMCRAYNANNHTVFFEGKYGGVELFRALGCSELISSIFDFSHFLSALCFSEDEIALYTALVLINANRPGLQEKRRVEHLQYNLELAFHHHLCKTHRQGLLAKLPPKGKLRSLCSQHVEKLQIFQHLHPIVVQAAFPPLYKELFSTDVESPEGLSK
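Using a luciferase readout, inhibitors were identified by reduced reporter activity in Drosophila cells coexpressing a copper-inducible Gal4–ROR gamma fusion and UAS-driven Photinus luciferase, incubated 20 hr after 700 uM copper sulfate.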
ClpP mod = qHTS Assay for Activators of ClpP. ATP-dependent Clp protease proteolytic subunit (Bacillus subtilis (strain 168)), P80244. Potency, µM (doses to about 57.5 µM), for inactives: at the highest dose activity change, negative = active. actives 1.9% (n = 340,000). purified B. subtilis ClpP, FRET peptide cleavage, 20 min; active = well fitted falling curve with a large enough effect; inconclusive = small, poorly fitted or top-dose-only effect; inactive = no such curve, though single readings can be large or run the other way; note: the source files actives as falling curves though it sought activators and does not explain the sign; nearly all actives have a fitted effect of over 65% in size
Target sequence (P80244 whole entry, looked up): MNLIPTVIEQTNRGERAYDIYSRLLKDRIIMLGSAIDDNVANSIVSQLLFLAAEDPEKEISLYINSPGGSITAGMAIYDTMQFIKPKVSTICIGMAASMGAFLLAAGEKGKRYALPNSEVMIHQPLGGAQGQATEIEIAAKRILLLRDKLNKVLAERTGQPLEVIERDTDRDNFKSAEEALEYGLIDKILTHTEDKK
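ClpP 10 microg/mL final, pH 8 Tris/KCl buffer with BSA, glycerol, Tween-20; compound pinned in; FRET-FV substrate; RT 20 min; Ex320/Em430; ΔFRET vs ADEP 5.8 microM, DMSO, no enzyme.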
Epigenetic reg = regulators of epigenetic silencing causing reporter derepression in mouse cells. actives 0.2% (n = 280,000). Potency, µM (series often up to 53.9 µM), inactives show top-dose GFP activation, usual class: activators. murine LDR cells, GFP reporter derepression, 30 h; note: % of control where 0% means no effect; nearly all actives have a fitted effect of over 60% in size
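Reporter derepression read as number of fluorescent GFP-positive objects, 20-120 um in size, counted by laser-scanning cytometer. Mouse LDR line with an epigenetically silenced CMV-GFP locus; compound incubation 30 h, 37 C.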
Sfp inh = blocks B. subtilis Sfp PPTase activity | Biochemical Sfp PPTase activity, qHTS | Potency, µM, without a hit: largest response in the series, negative = inhibition, most hits filed as inhibitors | actives 3.5% (n = 310,000);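 note: the enzyme is Sfp with the accession as filed and its product quenches rhodamine fluorescence; 0% = enzyme reaction without inhibitor and -100% = no enzyme wells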
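Compounds were incubated with enzyme (final 15 nM) for 15 min at room temperature before substrate addition started the reaction. Fluorescence at 525 nm excitation, 598 nm emission was recorded immediately and after 30 minutes.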
VP16 counter = Gal4-VP16 reporter inhibition counter-screen; Drosophila S2 Gal4-VP16 UAS-luciferase, luminescence, 20 h; actives 3.5% (n = 310,000); Potency, µM (series often up to 53.6 µM), for the others: at the top dose activity, negative = inhibition, most hits filed as inhibitors;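 note: Gal4-VP16 expression switched on by copper sulfate through the metallothionein promoter; % is set by controls: 0 for no effect and ±100 for the full control effect; nearly all actives have a fitted effect of over 50% in size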
Active calls of the source: *; u = inconclusive; x = not tested or not shown; [ ] = another dose, or the depositor's remark. Unless noted, calls come from the whole dose curve; as a rule, active = well fitted curve in the direction sought with a large enough effect; inconclusive = small, poorly fitted or top-dose-only effect, or another doubt; inactive = no such curve, though single readings can be large; an effect the other way counts as inactive or inconclusive. Potency is the fitted concentration of half-maximal effect.

SMILES	PINK1 modulator	RORg inh	ClpP mod	Epigenetic reg	Sfp inh	VP16 counter
CCCCCCNC(=O)N[C@H](C(=O)NCCC[C@H]1CN2C(=NC[C@H]2C)N1CCC(c1ccccc1)c1ccccc1)C(C)O (some centres undefined)	x	-4%	x	u	2.2µM*	u
Cc1ccc(SCC(=O)Nc2ccccc2N2CCOCC2)cc1	1%	-12%	3%	x	4%	6%
CCCCCOc1ccc(Cn2c(=O)oc3ccc(C)cc32)cc1OC	3%	x	0%	-1%	x	x
CC(C)n1c(SCC(=O)Nc2ccc(F)cc2)nc2c(oc3ccccc32)c1=O	1%	x	1%	1%	x	x
CCc1ccc(-n2nc3cc(C)c(N)cc3n2)cc1	0%	-19%	4%	x	56µM*	u
CSc1ccc(CN(C)Cc2nc3cc(C(F)(F)F)ccc3c(=O)[nH]2)cc1	1%	13µM*	-2%	-4%	18%	u
COc1ccc(CCNC(=O)c2ccc3nc(-c4ccco4)c(-c4ccco4)nc3c2)cc1OC	2%	6%	-11%	-2%	10µM*	4%
Cc1ccc(NC(=O)C(NS(=O)(=O)c2ccc3c(c2)CCC(=O)N3)c2ccccc2)cc1C (centres undefined)	0%	x	-3%	1%	x	x
Cc1cc(C)nc(SCc2ccc(C(=O)NNC(=O)Nc3cccc(Cl)c3)cc2)n1	-2%	u	35µM*	0%	-17%	u
O=S(=O)(NNc1nccc(C(F)(F)F)n1)c1cccc(Cl)c1Cl	-1%	-28%	-1%	u	35µM*	-2%
CCCCc1ccc(-n2nc3cc(C)c(NC(=O)Cc4ccccc4)cc3n2)cc1	0%	x	-18%	-1%	x	x
CCc1ccc(-c2cc(C)no2)cc1S(=O)(=O)Nc1ccc(Cl)cc1	u	x	-1%	9%	x	x
CCNc1ncc2ncc(=O)n(Cc3cccs3)c2n1	0%	-29%	x	x	-12%	3%
COc1cccc(NC(=S)NNC(=O)Cn2nc(C(F)F)cc2C(F)F)c1	0%	1.1µM*	1%	-1%	-2%	u
COC(=O)CSC1=C(C#N)C(=O)NC(c2ccccc2)S1 (centres undefined)	9%	-11%	0%	-4%	32µM*	2%
NNc1ccc2c(C(F)(F)F)cc(C(F)(F)F)nc2n1	4%	13µM*	x	-2%	56µM*	1%
CC(=O)c1cc(-c2ccc(F)cc2)n(CCC(=O)NC2CCCCC2)c1C	-1%	x	0%	-1%	x	x
CCNC(=S)Nc1cc(OCC)c(NC(=O)c2ccco2)cc1OCC	8%	16µM*	3%	0%	-2%	u
COc1ccc(N2C(=O)CC(Sc3n[nH]c(-c4cccc(C)c4)n3)C2=O)cc1 (centres undefined)	0%	23%	x	-1%	3.2µM*	u
O=C(NC1CCCCC1)c1cc(Cl)ccc1[N+](=O)[O-]	1%	1%	28µM*	1%	4%	-5%
OC(CNCCc1ccc(Cl)cc1)COc1ccc2ccccc2c1 (centres undefined)	-2%	u	x	4%	32µM*	u
O=C(OCC(=O)N1N=C(c2ccc(Cl)cc2)CC1c1ccco1)c1ccccc1O (centres undefined)	-2%	0%	35µM*	3%	u	15%
N#CC1=C(N)NC(=S)C(C(N)=O)C1c1ccccc1F (centres undefined)	-2%	u	x	0%	0.71µM*	u
O=C(N/N=C/c1ccc([N+](=O)[O-])s1)c1ccncc1	1%	4.5µM*	x	-2%	-2%	4.5µM*
CCN(Cc1ccccc1)c1ccc(/C=C/c2nccc3ccccc23)cc1	2%	x	0%	x	x	x
SMILES	PINK1 modulator	RORg inh	ClpP mod	Epigenetic reg	Sfp inh	VP16 counter
COC(=O)c1cc(NC(=O)c2ccc(OC)cc2)c(=O)oc1C	0%	13%	x	-2%	-13%	-21%
CCc1ccc(-n2cc(-c3ccc(F)cc3)[n+]3c2SCCC3)cc1	6%	-33%	x	-1%	1%	u
Cc1ccc(Cn2cc(CCC(=O)NC3CCC(C)CC3)c3ccccc32)cc1 (centres undefined)	2%	x	-11%	0%	x	x
CN(C)c1ccc(/C=C2\C(=O)/C(=C\c3ccc(N(C)C)cc3)c3ccccc32)cc1	x	x	0%	x	x	x
c1ccc2c(NCC3CCCO3)nc(N3CCOCC3)nc2c1 (centres undefined)	0%	3%	3%	4%	20%	-3%
CCOC(=O)c1ccccc1NC(=O)Cn1c(-c2nonc2N)nc2ccccc21	7%	u	-2%	9%	28µM*	u
COc1ccc2[nH]c(-c3ccc(F)cc3F)cc(=O)c2c1	x	-22%	x	0%	5%	4%
CCc1nn(CC(=O)NCc2cccc(OC)c2OC)c(=O)c2cc3occc3n12	3%	x	-3%	1%	x	x
CCOCCCn1c(=N)c(C(=O)NC2CCCC2)cc2c(=O)n3cccc(C)c3nc21	0%	x	4%	-2%	x	x
CC1=NN(C(=O)COc2ccc(C)c(C)c2)C(O)(c2ccc(Cl)cc2)C1 (centres undefined)	5%	7.1µM*	-2%	-1%	2%	16µM*
COc1ccccc1NC(=O)NCCc1c[nH]c2ccccc12	0%	21%	0%	0%	6%	0%
CCOC(=O)CN1C(=O)S/C(=C/c2ccc(N3CCCCC3)o2)C1=O	16%	-6%	1%	u	14µM*	-8%
COc1ccc(OCC(=O)NNC(=S)NC(=O)C2CCCCC2)cc1	x	14µM*	x	x	11%	-11%
Brc1ccccc1-c1nc(-c2ccccc2)no1	x	-12%[0.365 µM]	x	0%	3%	x
O=c1cc(O)n(-c2ccccc2F)c(=S)[nH]1	3%[38.3 µM]	2%	1%	-1%	50µM*	1%
CC(Cc1ccccc1)NC(=O)CC(c1ccccc1)c1ccccc1O (centres undefined)	0%	10%	-1%	x	7%	0%
COc1ccccc1Cn1c(C(C)C)nc2ccccc21	2%	7.9µM*	-3%	1%	0%	-15%
O=C(Oc1ccccc1F)c1nc(SCc2ccc(F)cc2)ncc1Cl	3%	x	-7%	-3%	x	x
CNC(=O)C1CCC(Cn2c(=O)c3sccc3n(CC(=O)N3CCCC3)c2=O)CC1 (centres undefined)	-2%	x	-2%	0%	x	x
Cc1ccc(-n2nnnc2-c2ccccc2)cc1	2%	13%	1%	1%	-6%	-4%
CC1CC(C)CN(C(=O)COC(=O)c2cc3ccccc3oc2=O)C1 (centres undefined)	-2%	x	35µM*	x	x	x
Cc1ccccc1-n1nc(C)c2cc(C(=O)NCc3cccnc3)sc21	4%[38.3 µM]	-7%	28µM*	-10%	-11%	-30%
CCC(CC)c1nnc(NC(=O)CS(=O)(=O)c2ccccc2)s1	-1%	-39%	x	x	50µM*	20%

Source: PubChem BioAssay (National Center for Advancing Translational Sciences (NCATS))
